In PubChem BioAssay (NCATS):
Results filed as inconclusive are left out. Entries that show only a call come without a potency. Activity calls are given as the source filed them. Calls follow the shape of the dose curve; as a rule, active = well fitted inhibition curve with a large enough effect; inconclusive = small, poorly fitted or top-dose-only effect; inactive = flat fitted curve, though single readings scatter.

Tested on: CP260
Assay: qHTS profiling for inhibitors of Plasmodium falciparum proliferation (AID 504749); also: nearly all actives have a fitted effect of over 60% in size
Conditions: P. falciparum in erythrocytes, SYBR Green DNA, 72 h; series mostly up to 28.7 µM
In short: (§1)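 Infected RBCs, 0.3% parasitemia/2.5% Hct final; cpd 72 h, 37 C, 5% CO2; lysis buffer with saponin/triton/SYBR Green I, o/n RT dark; FI 485/535; norm. to artemisinin (0.29 uM) and DMSO.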
Potency is read from the fitted curve at half-maximal effect.

SMILES | Potency
CN[C@H](C)CCC=C(C)C | 224 nM (active)
CC1(C)C2CC[C@]1(C)[C@@H](O)C2 | inactive
OCC1O[C@H](Oc2ccc(O)cc2)C(O)C(O)C1O (stereo partly specified) | inactive
Nc1nc(F)nc2c1ncn2[C@@H]1O[C@H](CO)[C@@H](O)[C@H]1O | inactive
CC1OC(OC2CCC3(C)C(CCC4C3CC(O)C3(C)C(C5=CC(=O)OC5)CCC43O)C2)CC(O)C1OC1CC(O)C(OC2CC(O)C(OC3OC(CO)C(O)C(O)C3O)C(C)O2)C(C)O1 (stereo unspecified) | inactive
CC1OC(OCC2OC(Oc3c(-c4ccc(OCCO)c(OCCO)c4)oc4cc(OCCO)cc(O)c4c3=O)C(O)C(O)C2O)[C@@H](O)C(O)C1O (stereo partly specified) | inactive

Tested on: CP262
Assay: as above
Conditions: P. falciparum in erythrocytes, SYBR Green DNA, 72 h; series mostly up to 28.7 µM
In short: as §1

SMILES | Potency
CCCCCCCCCCCCCCCC(=O)OC[C@H](O)[C@H]1OC[C@@H](O)[C@@H]1O | inactive
CCCCC(=O)OCC(=O)[C@]1(O)Cc2c(O)c3c(c(O)c2[C@H](OC2CC(NC(=O)C(F)(F)F)C(O)C(C)O2)C1)C(=O)c1c(OC)cccc1C3=O (stereo partly specified) | 1900 nM (active)
C[C@H]1OC(OC2C(O)[C@@H](O)C(OC3C(O)[C@@H](O)C(O)O[C@@H]3CO)O[C@@H]2CO)[C@H](O)C(O)C1N[C@H]1C=C(CO)[C@@H](O)[C@H](O)C1O (stereo partly specified) | inactive
CCN(CC)CC(=O)Nc1c(C)cc(C)cc1C | inactive
CC(=O)N[C@H]1[C@H](O[C@@H]2c3ccc(c(Cl)c3)Oc3cc4cc(c3O[C@@H]3O[C@H](CO)[C@@H](O)[C@H](O)C3C)Oc3ccc(cc3Cl)C[C@H]3NC(=O)[C@@H](N)c5ccc(O)c(c5)Oc5cc(O)cc(c5)[C@H](NC3=O)C(=O)N[C@H]4C(=O)N[C@H]3C(=O)N[C@@H]2C(=O)N[C@@H](C(=O)O)c2cc(O)cc(O[C@H]4O[C@H](CO)[C@@H](O)C(O)[C@@H]4O)c2-c2cc3ccc2O)O[C@H](CO)[C@@H](O)[C@@H]1O (stereo partly specified) | inactive
